# Test results published in PubChem BioAssay (NCI).
# This is part of a sample that, as a whole, favours compounds with a hit. Of some 79,000 tested, about 15% had one in any assay. Values without a mark were called inactive. The source made the active and inactive calls. Cut-off read from the data, not from the text of the source: active = growth inhibition above about 70%; inactive = the rest.
# What was measured:
# [1] = NCI Yeast Anticancer Drug Screen. Data for the rad50 strain (AID 155);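 note: 0% = growth of vehicle-only cultures of the same strain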; conditions: S. cerevisiae rad50 strain growth inhibition, stronger effect = higher value
# Method in brief: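 Yeast carrying a defined DNA repair defect were exposed to test compounds, and growth was compared with vehicle-treated controls to give percent inhibition.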
# [2] = NCI Yeast Anticancer Drug Screen. Data for the mec2-1 strain (AID 157); conditions: S. cerevisiae mec2-1 strain, stronger effect = higher value
# Method in brief: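 Using mec2-1 yeast: add compound, measure growth, express inhibition versus vehicle-treated cultures.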
# [3] = NCI Yeast Anticancer Drug Screen. Data for the sgs1 mgt1 strain (AID 161);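 note: 0% = growth of cultures given vehicle only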; conditions: S. cerevisiae sgs1 mgt1 strain, stronger effect = higher value
# Method in brief: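 Growth of a repair-deficient yeast mutant was monitored after compound treatment and expressed as inhibition relative to vehicle-treated cultures.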
# [4] = NCI Yeast Anticancer Drug Screen. Data for the cln2 rad14 strain (AID 165);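 note: 0% = growth equal to vehicle treated cultures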; conditions: S. cerevisiae cln2 rad14 strain, stronger effect = higher value
# Method in brief: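 Yeast strain cln2 rad14, bearing defects in cell cycle control and DNA repair, serves as the test system; values reflect growth inhibition compared with vehicle.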
# [5] = NCI Yeast Anticancer Drug Screen. Data for the bub3 strain (AID 167); conditions: S. cerevisiae bub3 mutant strain, stronger effect = higher value
# Method in brief: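 Compounds were applied to a genetically altered yeast strain carrying a cell-cycle control defect. Growth inhibition was scored against vehicle-treated controls.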
# [6] = NCI Yeast Anticancer Drug Screen. Data for the mlh1 rad18 strain (AID 175); conditions: S. cerevisiae mlh1 rad18 strain growth inhibition, stronger effect = higher value
# Method in brief: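 Steps: expose repair-defective yeast to compound; measure growth; express inhibition against vehicle-treated controls.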
# [7] = at 5.0 µM (retest, dose inferred, filed as 0.5)
# [8] = at 50.0 µM (retest, dose inferred, filed as 5.0)
Compound,"growth inhibition [1, 7]","growth inhibition [1, 8]",growth inhibition ([1]; at 50.0 µM),"growth inhibition [2, 7] [%]","growth inhibition [2, 8]",growth inhibition ([2]; at 50.0 µM),"growth inhibition [3, 7] [%]","growth inhibition [3, 8]",growth inhibition ([3]; at 50.0 µM),"growth inhibition [4, 7] [%]","growth inhibition [4, 8]",growth inhibition ([4]; at 50.0 µM),"growth inhibition [5, 7] [%]","growth inhibition [5, 8]",growth inhibition ([5]; at 50.0 µM),"growth inhibition [6, 7] [%]","growth inhibition [6, 8]",growth inhibition ([6]; at 50.0 µM)
CCOC(=O)N1c2ccc3ccccc3c2C=CC1C#N (configuration not stated),0%,6%,96.5% (active),-12,-5%,97.3% (active),-1,14%,96.6% (active),-11,7%,95.5% (active),-18,-20%,86.3% (active),-2,-6%,94.7% (active)
CSC(=S)OC1CC(n2cnc3c(NC(=O)c4ccccc4)ncnc32)OC1CO[Si](C)(C)C(C)(C)C (configuration not stated),1%,-1%,6.5%,0,2%,-3.65%,-1,2%,10.4%,-1,6%,73% (active),-1,-5%,1.45%,0,-1%,16.6%
CCCC(O)[C@@]1(CC)CC(C)C(O)(C2(C)C[C@H](C)[C@@H](C(CC)C(=O)C(C)[C@@H](O)[C@H](C)C3OC(O)(C(CC)C(=O)O)[C@@H](C)C(O)C3CC)O2)O1 (some centres not stated),-9%,-13%,14.7%,-27,-13%,23.1%,-9,-6%,23.3%,0,28%,29.3%,-10,-14%,25.9%,-10,-8%,85.9% (active)
COc1cc(O)c2c(c1)C(=O)c1cc3c(c(O)c1C2=O)C(OC1OC(C)C(O)C(O)C1OC)C(OC)C(C)(O)C3=O (configuration not stated),95% (active),99% (active),92.5% (active),35,99% (active),93.4% (active),35,99% (active),93.7% (active),12,99% (active),89.9% (active),15,99% (active),93.3% (active),58,99% (active),92.8% (active)
O=C(Sc1ccccc1)C1OC12CCCCC2 (configuration not stated),-160%,-116%,50.5%,-48,-44%,31.2%,-68,-47%,63.8%,-62,-75%,-8.05%,-65,-57%,8.8%,-122,-90%,50.1%
C=CCNC(=S)N/N=C(/c1ccccn1)C(C)C,1%,40%,89.8% (active),-1,36%,98.5% (active),-2,80% (active),96.9% (active),-4,28%,91.3% (active),-2,41%,96.3% (active),-2,69%,96% (active)
CC(C)CCCC(C)C1CCC2C3C=CC4=CCCCC4(C)C3CCC12C (configuration not stated),-18%,95% (active),97.6% (active),3,98% (active),94.8% (active),-8,96% (active),8.35%,-5,94% (active),93% (active),-4,93% (active),91.2% (active),31,98% (active),98.1% (active)
O=C1C(CCl)=CS(=O)(=O)c2ccccc21,10%,99% (active),99.1% (active),17,99% (active),99.3% (active),16,99% (active),99.2% (active),5,99% (active),99.3% (active),4,99% (active),99.3% (active),36,99% (active),99.2% (active)
CCOC(=O)OC(=S)N(C1CCCCC1)C1CCCCC1,4%,58%,50.5%,0,90% (active),16.6%,5,76% (active),50.8%,5,58%,41.4%,-1,77% (active),61.9%,1,85% (active),60.8%
